Reference: PubChem BioAssay (NCI)
The panel holds about 79,000 compounds, 15% with a hit somewhere; the sample as a whole holds those more often. Values without a mark were called inactive. The source made the active and inactive calls. No stated cut-off is given here; in the data, active means growth inhibition above about 70%; inactive means the rest.

What was measured:
[1] = NCI Yeast Anticancer Drug Screen. Data for the wt1 strain (AID 149);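 further: 0% = growth of vehicle-treated wt1 cultures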; conditions: S. cerevisiae wt1 strain (SPY 50644) growth inhibition, active compounds read high
Summary of the method: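 Each compound is tested on wt1 yeast and the loss of growth versus vehicle gives the inhibition value.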

[2] = NCI Yeast Anticancer Drug Screen. Data for the rad50EPP+ strain (AID 151);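 further: 0% = growth of vehicle-treated control cultures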; conditions: S. cerevisiae rad50 mutant strain, active compounds read high
Summary of the method: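 Read-out is yeast growth inhibition relative to vehicle; cells used were the rad50EPP+ strain.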

[3] = NCI Yeast Anticancer Drug Screen. Data for the mgt1 strain (AID 153); conditions: S. cerevisiae mgt1 mutant growth inhibition, active compounds read high
Summary of the method: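 Measured: inhibition of mgt1 yeast growth by compound, normalized to vehicle-treated cultures.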

[4] = NCI Yeast Anticancer Drug Screen. Data for the rad50 strain (AID 155);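 further: 0% = growth of vehicle-only cultures of the same strain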; conditions: S. cerevisiae rad50 strain growth inhibition, active compounds read high
Summary of the method: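 Vehicle-treated cultures provide the reference for the growth inhibition reported for compound-exposed, repair-deficient yeast.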

[5] = NCI Yeast Anticancer Drug Screen. Data for the mec2-1 strain (AID 157); conditions: S. cerevisiae mec2-1 strain, active compounds read high
Summary of the method: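 Using mec2-1 yeast: add compound, measure growth, express inhibition versus vehicle-treated cultures.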

[6] = NCI Yeast Anticancer Drug Screen. Data for the rad14 strain (AID 159);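 further: 0% = growth of vehicle-treated control cultures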; conditions: S. cerevisiae rad14 strain growth inhibition, active compounds read high
Summary of the method: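 Inhibition of growth is reported for a repair-deficient yeast mutant following compound treatment, calculated relative to cultures that received vehicle.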

[7] = NCI Yeast Anticancer Drug Screen. Data for the sgs1 mgt1 strain (AID 161);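 further: 0% = growth of cultures given vehicle only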; conditions: S. cerevisiae sgs1 mgt1 strain, active compounds read high
Summary of the method: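 This yeast growth screen uses a strain with defined DNA-repair lesions; compound-treated growth is compared with vehicle-treated growth.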

[8] = NCI Yeast Anticancer Drug Screen. Data for the CLN2oe strain (AID 163);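 further: 0% = growth of vehicle-only control cultures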; conditions: S. cerevisiae CLN2oe strain, active compounds read high
Summary of the method: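 Whole-cell yeast growth assay. A strain engineered for altered cell-cycle control received compound, and inhibition relative to vehicle-treated cultures was recorded.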

[9] = NCI Yeast Anticancer Drug Screen. Data for the cln2 rad14 strain (AID 165);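 further: 0% = growth equal to vehicle treated cultures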; conditions: S. cerevisiae cln2 rad14 strain, active compounds read high
Summary of the method: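 Yeast strain cln2 rad14, bearing defects in cell cycle control and DNA repair, serves as the test system; values reflect growth inhibition compared with vehicle.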

[10] = NCI Yeast Anticancer Drug Screen. Data for the bub3 strain (AID 167); conditions: S. cerevisiae bub3 mutant strain, active compounds read high
Summary of the method: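 Mutant yeast screening strain plus compound; vehicle-treated cultures serve as the 0% inhibition reference.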

[11] = NCI Yeast Anticancer Drug Screen. Data for the wt2 strain (AID 169); conditions: S. cerevisiae wt2 strain growth inhibition, active compounds read high
Summary of the method: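 Treated yeast vs. vehicle-treated yeast: growth inhibition determined.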

[12] = NCI Yeast Anticancer Drug Screen. Data for the mlh1 strain (AID 171);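 further: 0% = growth of vehicle-treated control cultures of the same strain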; conditions: S. cerevisiae mlh1 strain growth inhibition, active compounds read high
Summary of the method: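 A yeast strain with a defined genetic lesion serves as the test organism. Cultures receive compound or vehicle, and growth is measured.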

[13] = NCI Yeast Anticancer Drug Screen. Data for the sgs1 strain (AID 173);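 further: 0% = growth of vehicle-only control cultures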; conditions: S. cerevisiae sgs1 mutant, active compounds read high
Summary of the method: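 A genetically defined yeast mutant is incubated with the test compound, and its growth is compared to that of the same strain given vehicle.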

[14] = NCI Yeast Anticancer Drug Screen. Data for the mlh1 rad18 strain (AID 175); conditions: S. cerevisiae mlh1 rad18 strain growth inhibition, active compounds read high
Summary of the method: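 Steps: expose repair-defective yeast to compound; measure growth; express inhibition against vehicle-treated controls.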

[15] = at 5.0 µM (retest, dose inferred, filed as 0.5)
[16] = at 50.0 µM (retest, dose inferred, filed as 5.0)

COc1ccc(C(=O)NCCN(C)C)c2nc3ccccc3cc12
growth inhibition ([1]; at 1.2 µM): -11%
growth inhibition ([1]; at 3.7 µM): 21%
growth inhibition ([1]; at 11.0 µM): -2%
growth inhibition ([1]; at 33.0 µM): -6%
growth inhibition ([1]; at 100.0 µM): 39%
growth inhibition ([2]; at 1.2 µM): 13%
growth inhibition ([2]; at 3.7 µM): 46%
growth inhibition ([2]; at 11.0 µM): 63%
growth inhibition ([2]; at 33.0 µM): 90% (active)
growth inhibition ([2]; at 100.0 µM): 96% (active)
growth inhibition ([3]; at 1.2 µM): 7%
growth inhibition ([3]; at 3.7 µM): 19%
growth inhibition ([3]; at 11.0 µM): 14%
growth inhibition ([3]; at 33.0 µM): 17%
growth inhibition ([3]; at 100.0 µM): 67%
growth inhibition ([4]; at 1.2 µM): 45%
growth inhibition ([4]; at 3.7 µM): 77% (active)
growth inhibition [4, 15]: 73% (active)
growth inhibition ([4]; at 11.0 µM): 93% (active)
growth inhibition ([4]; at 33.0 µM): 95% (active)
growth inhibition [4, 16]: 95% (active)
growth inhibition ([4]; at 50.0 µM): 82.5% (active)
growth inhibition ([4]; at 100.0 µM): 94% (active)
growth inhibition ([5]; at 1.2 µM): 18%
growth inhibition ([5]; at 3.7 µM): 17%
growth inhibition [5, 15]: 14%
growth inhibition ([5]; at 11.0 µM): 18%
growth inhibition ([5]; at 33.0 µM): 30%
growth inhibition [5, 16]: 59%
growth inhibition ([5]; at 50.0 µM): 71.2% (active)
growth inhibition ([5]; at 100.0 µM): 80% (active)
growth inhibition ([6]; at 1.2 µM): 7%
growth inhibition ([6]; at 3.7 µM): 3%
growth inhibition ([6]; at 11.0 µM): -9%
growth inhibition ([6]; at 33.0 µM): 10%
growth inhibition ([6]; at 100.0 µM): 57%
growth inhibition [7, 15]: 18%
growth inhibition [7, 16]: 39%
growth inhibition ([7]; at 50.0 µM): 30.6%
growth inhibition ([8]; at 1.2 µM): 29%
growth inhibition ([8]; at 3.7 µM): 26%
growth inhibition ([8]; at 11.0 µM): 29%
growth inhibition ([8]; at 33.0 µM): 41%
growth inhibition ([8]; at 100.0 µM): 73% (active)
growth inhibition [9, 15]: 17%
growth inhibition [9, 16]: 25%
growth inhibition ([9]; at 50.0 µM): 10.7%
growth inhibition ([10]; at 1.2 µM): 12%
growth inhibition ([10]; at 3.7 µM): 11%
growth inhibition [10, 15]: 22%
growth inhibition ([10]; at 11.0 µM): 9%
growth inhibition ([10]; at 33.0 µM): 9%
growth inhibition [10, 16]: 36%
growth inhibition ([10]; at 50.0 µM): -31.9%
growth inhibition ([10]; at 100.0 µM): 41%
growth inhibition ([11]; at 1.2 µM): -16%
growth inhibition ([11]; at 3.7 µM): -8%
growth inhibition ([11]; at 11.0 µM): -15%
growth inhibition ([11]; at 33.0 µM): -8%
growth inhibition ([11]; at 100.0 µM): 90% (active)
growth inhibition ([12]; at 1.2 µM): 26%
growth inhibition ([12]; at 3.7 µM): 23%
growth inhibition ([12]; at 11.0 µM): 18%
growth inhibition ([12]; at 33.0 µM): 29%
growth inhibition ([12]; at 100.0 µM): 75% (active)
growth inhibition ([13]; at 1.2 µM): 15%
growth inhibition ([13]; at 3.7 µM): 16%
growth inhibition ([13]; at 11.0 µM): 10%
growth inhibition ([13]; at 33.0 µM): 10%
growth inhibition ([13]; at 100.0 µM): 62%
growth inhibition [14, 15]: 19%
growth inhibition [14, 16]: 64%
growth inhibition ([14]; at 50.0 µM): 19.6%
